Results taken from the supplement of paper PMC9694430.

system: LOC_OS01G63280-cb003; assay: thermal shift delta Tm vs DMSO control; higher = stronger stabilization (binding); conditions: 12.5 µM; protein concentration 2 µM
In short: (§1)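 Thermal shift values come from differential scanning fluorimetry on purified rice kinase domains made in E. coli, with melting temperatures obtained from Boltzmann fits. Samples of 19.5 μl held 2 μM kinase, 100 mM potassium phosphate pH 7.5, 150 mM NaCl, 10% glycerol, 5 × SYPRO Orange and compound in DMSO, and were heated from 25°C to 95°C at 0.05°C/s. Each shift is a triplicate mean relative to the DMSO-only protein sample.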
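Further: purified Escherichia coli-expressed rice kinase domain construct.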

**Q.** With `Clc1ccc(C2(c3ccc(-c4cn[nH]c4)cc3)CCNCC2)cc1` as the compound, how does the “thermal shift delta Tm” value read?
**A.** 0.22 °C

**Q.** `CN(C)Cc1cccc(N/C(=C2\C(=O)Nc3cc(C(N)=O)ccc32)c2ccccc2)c1` was tested. Which “thermal shift delta Tm” value did it give?
**A.** 0.43 °C

**Q.** How did the “thermal shift delta Tm” value turn out when `CC[C@H](CO)Nc1nc(NCc2ccccc2)c2ncn(C(C)C)c2n1` [Roscovitine (Seliciclib,CYC202)] was run?
**A.** 0.16 °C

**Q.** With `Cc1cc(Nc2cc(N3CCN(C)CC3)nc(/C=C/c3ccccc3)n2)n[nH]1` as the compound, how does the “thermal shift delta Tm” value read?
**A.** 0.17 °C

system: LOC_OS01G67340-cb003; assay: as above; conditions: 12.5 µM; protein concentration 2 µM
In short: as §1

**Q.** For `CCOc1cc2ncc(C#N)c(Nc3ccc(OCc4ccccn4)c(Cl)c3)c2cc1NC(=O)/C=C/CN(C)C` [Neratinib (HKI-272)], which “thermal shift delta Tm” value is on record?
**A.** 1.41 °C

**Q.** With `COc1cc2nccc(Oc3ccc(NC(=O)Nc4cc(C)on4)c(Cl)c3)c2cc1OC` [Tivozanib (AV-951)] as the compound, how does the “thermal shift delta Tm” value read?
**A.** 0.1 °C

**Q.** Which “thermal shift delta Tm” value does the source give for `O=C1NC(=O)C(c2ccccc2[N+](=O)[O-])=C1Nc1ccc(O)c(Cl)c1` here?
**A.** 0.79 °C

**Q.** With `Cc1c(C(=O)N2CCOc3ccc(-c4ccc(N)nc4)cc3C2)ccc(S(C)(=O)=O)c1F` as the compound, how does the “thermal shift delta Tm” value read?
**A.** 0.21 °C

**Q.** How did the “thermal shift delta Tm” value turn out when `Cn1nccc1Nc1nccc(-c2ccn([C@H](CO)c3ccc(Cl)c(F)c3)c(=O)c2)n1` was run?
**A.** 0.09 °C

**Q.** How did the “thermal shift delta Tm” value turn out when `COc1cc2c(N3CCN(C(=O)Nc4ccc(OC(C)C)cc4)CC3)ncnc2cc1OCCCN1CCCCC1` [Tandutinib (MLN518)] was run?
**A.** 0.5 °C

**Q.** Which “thermal shift delta Tm” value does the source give for `C[C@@H]1COCCN1c1cc(=O)n2c(n1)N(Cc1cncc(Cl)c1)[C@H](C(F)(F)F)CC2` here?
**A.** 0.35 °C

**Q.** With `COc1ccc(F)c(F)c1C(=O)c1cnc(NC2CCN(S(C)(=O)=O)CC2)nc1N` as the compound, how does the “thermal shift delta Tm” value read?
**A.** 1.43 °C

**Q.** `O=C(NCc1ccccc1)c1csc(Nc2ccncn2)n1` [Thiazovivin] was tested. Which “thermal shift delta Tm” value did it give?
**A.** 0.47 °C

**Q.** For `CCN(CC)CCCCNc1ncc2cc(-c3cc(OC)cc(OC)c3)c(NC(=O)NC(C)(C)C)nc2n1`, which “thermal shift delta Tm” value is on record?
**A.** 0.05 °C

**Q.** For `O=c1cc(N2CCOCC2)oc2c(-c3ccc4c(c3)OCCO4)csc12`, which “thermal shift delta Tm” value is on record?
**A.** 0.35 °C

**Q.** For `Nc1ccc(C(=O)Nc2cccc(-c3nc(N4CCOCC4)c4oc5ncccc5c4n3)c2)cn1`, which “thermal shift delta Tm” value is on record?
**A.** -0.15 °C

**Q.** `O=C(NC[C@H](O)CO)c1ccncc1Nc1ccc(I)cc1F` was tested. Which “thermal shift delta Tm” value did it give?
**A.** -0.19 °C

**Q.** Which “thermal shift delta Tm” value does the source give for `CCOc1cc2ncc(C#N)c(Nc3ccc(F)c(Cl)c3)c2cc1NC(=O)/C=C/CN(C)C` [Pelitinib (EKB-569)] here?
**A.** 0.12 °C

**Q.** How did the “thermal shift delta Tm” value turn out when `COc1cc2ncnc(Nc3ccc(Cl)cc3F)c2cc1OC` was run?
**A.** 0.32 °C

**Q.** With `Cc1cc(Nc2ncnc3ccc(NC4=NC(C)(C)CO4)cc23)ccc1Oc1ccn2ncnc2c1` [Irbinitinib (ARRY-380, ONT-380)] as the compound, how does the “thermal shift delta Tm” value read?
**A.** -1.04 °C

**Q.** For `CC1(C)CNc2cc(NC(=O)c3cccnc3NCc3ccncc3)ccc21` [Motesanib Diphosphate (AMG-706)], which “thermal shift delta Tm” value is on record?
**A.** -0.45 °C

**Q.** Which “thermal shift delta Tm” value does the source give for `COC(=O)Nc1ccc(-c2nc(N3CCOCC3)c3cnn(C4CCN(C(=O)OC)CC4)c3n2)cc1` here?
**A.** 0.13 °C

**Q.** With `COc1cc(C(=O)N2CCC(N3CCN(C)CC3)CC2)ccc1Nc1ncc2c(n1)N(C)c1ccccc1C(=O)N2C` as the compound, how does the “thermal shift delta Tm” value read?
**A.** 0.17 °C

**Q.** How did the “thermal shift delta Tm” value turn out when `C=C(C)[C@@H]1CC[C@]2(C)CC[C@]3(C)[C@H](CC[C@@H]4[C@@]5(C)CC[C@H](O)C(C)(C)[C@@H]5CC[C@]43C)[C@@H]12` [Lupeol] was run?
**A.** 0.51 °C

**Q.** Which “thermal shift delta Tm” value does the source give for `Oc1cccc(-c2nc(N3CCOCC3)c3oc4ncccc4c3n2)c1` here?
**A.** 0.14 °C

**Q.** For `CCn1c(N)c(C(=O)NC)c(=O)c2ccc(C#CC(C)(O)COC)nc21` (centres undefined), which “thermal shift delta Tm” value is on record?
**A.** 0.38 °C

**Q.** Which “thermal shift delta Tm” value does the source give for `CCOc1cc(C(=O)N2CCC(N3CCN(C)CC3)CC2)ccc1Nc1ncc2c(n1)N(C1CCCC1)c1ccccc1C(=O)N2C` here?
**A.** 0.42 °C

**Q.** With `Cc1ccc(NC(=O)c2cccc(C(C)(C)C#N)c2)cc1Nc1ccc2ncn(C)c(=O)c2c1` as the compound, how does the “thermal shift delta Tm” value read?
**A.** 0.79 °C

**Q.** `Nc1ccc(-c2ccc3ncc4ccc(=O)n(-c5cccc(C(F)(F)F)c5)c4c3c2)cn1` [Torin 2] was tested. Which “thermal shift delta Tm” value did it give?
**A.** 0.33 °C

**Q.** With `CCN(CC)CCCC(C)Nc1ccnc2cc(Cl)ccc12` (centres undefined) [Chloroquine Phosphate] as the compound, how does the “thermal shift delta Tm” value read?
**A.** 0.32 °C

**Q.** `C[C@@H](N)[C@H]1CC[C@H](C(=O)Nc2ccncc2)CC1` was tested. Which “thermal shift delta Tm” value did it give?
**A.** 0.04 °C

**Q.** `COc1cc(N2CCC(N(C)C)CC2)ccc1Nc1ncc(Cl)c(Nc2ccccc2P(C)(C)=O)n1` was tested. Which “thermal shift delta Tm” value did it give?
**A.** 1.45 °C

**Q.** `CCCS(=O)(=O)Nc1ccc(F)c(C(=O)c2c[nH]c3ncc(-c4ccc(Cl)cc4)cc23)c1F` [Vemurafenib (PLX4032, RG7204)] was tested. Which “thermal shift delta Tm” value did it give?
**A.** 3.46 °C

**Q.** How did the “thermal shift delta Tm” value turn out when `CO[C@H]1C[C@@H]2CC[C@@H](C)[C@@](O)(O2)C(=O)C(=O)N2CCCC[C@H]2C(=O)O[C@H]([C@H](C)C[C@@H]2CC[C@@H](OCCO)[C@H](OC)C2)CC(=O)[C@H](C)/C=C(\C)[C@@H](O)[C@@H](OC)C(=O)[C@H](C)C[C@H](C)/C=C/C=C/C=C/1C` [Everolimus (RAD001)] was run?
**A.** -0.17 °C
